# Source: PubChem BioAssay (NCI)
# About 79,000 compounds went through this panel and 15% of them were active in at least one assay; those are over-represented in the sample as a whole. Unmarked numbers belong to inactive results. Active and inactive are the calls of the source. Rule as the data show it: active = growth inhibition above about 70%; inactive = the rest.
# Test: NCI Yeast Anticancer Drug Screen. Data for the cln2 rad14 strain (AID 165);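 also: 0% = growth equal to vehicle treated cultures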
# Conditions: S. cerevisiae cln2 rad14 strain, at 50.0 µM, hits give high values
# In short: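 Growth of compound-exposed yeast (cln2 rad14 genotype) measured and expressed as inhibition relative to vehicle.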
row,SMILES,growth inhibition
1,CC(C)=CCNc1nc(Cl)nc2nc[nH]c12,-14.5%
2,BrC1CC2CCCCC2CC1Br (stereo not given),-9.75%
3,CC(C)OC(=O)C1CCC(=O)N1 (stereo not given),-84.1%
4,COc1cc(O)c2c(c1)C(=O)c1cc(C)cc(O)c1C2=O,-21.1%
5,CC(=O)Oc1cc2oc([O-])c[n+]2c2ccccc12,5.45%
6,CCc1ccc2[nH]nc(CCC(=O)O)c(=O)c2c1,-12.4%
7,O=c1c(Cl)cc(Cl)cn1S(=O)(=O)c1ccc([N+](=O)[O-])cc1,98.7% (active)
8,O=[N+]([O-])c1cc(O)ccc1O,-10.7%
9,CCCCC(CC)COCCC(=O)O (stereo not given),-55.9%
10,CC(CC(=N)N)NC(=O)C1CCC(N)=N1 (stereo not given),-1.6%
11,CCCCC(=O)N1SC(NC(=O)OC)=Nc2ccccc21,67.2%
12,COc1ccc(/C=C2/C(=O)N(c3ccccc3)N=C2C)cc1,0.4%
13,CCOC(=O)c1ccc(C#N)cc1,-7.6%
14,Cc1ccc(NC(=O)C2CCN(C)CC2)cc1,-23.4%
15,CCC(O)(C#CCl)CC,10.2%
16,COc1ccc2c(c1)CC1(CC2)CCN(CCCN(C)C)CC1,10.6%
17,O=C(CCCc1ccc([N+](=O)[O-])cc1)c1ccccc1,-28.4%
18,Cc1cc(C)c(/C=N/NC(=O)NN)c(C)c1,-2.1%
19,CC(=O)N(C)c1ccc(N)cc1,-2.35%
20,COc1cc(-c2ccc(N=Nc3ccc(N)nc3N)c(OC)c2)ccc1N=Nc1ccc(N)nc1N,12.4%

row,SMILES,growth inhibition
1,CCCCCCC(O)CCCCCCCCCCCO (stereo not given),-43%
2,C=C(C)CCC[C@@H](C)C1CCC2(C)[C@@H]3CCC4C(C)(C)[C@@H](O)CC[C@@]45C[C@@]35CC[C@]12C (stereo not given in full),0.5%
3,OC(c1cc(-c2ccccc2)nc2c1ccc1ccccc12)C1CCCCN1 (stereo not given),14%
4,COc1ccc2c(c1)C(=O)[C@@](Nc1ccc(C=O)cc1)(OC)[C@@](OC)(c1ccc([N+](=O)[O-])cc1)O2,2.3%
5,CC(C)C1CCC(=O)CC1,-12.2%
6,CN(C)S(=O)(=O)N1CCCc2ccccc21,7.1%
7,CCC(O)(c1ccc(OC)cc1)C(O)(CC)c1ccc(OC)cc1 (stereo not given),7.8%
8,CN1C(c2ccccc2)=C(C#N)C(=O)CC(c2ccc(Cl)cc2)N1C (stereo not given),-15.8%
9,ClC(c1ccccc1)c1cccc2ccccc12 (stereo not given),21.5%
10,CCCCCCCCC(=O)OCC(=O)c1ccc(-c2ccccc2)cc1,-7.85%
11,Nc1nc(N)c2c(n1)CCC(CNc1ccc(C(=O)NC(CCC(=O)O)C(=O)O)cc1)C2 (stereo not given),40.2%
12,CCCCOC(=O)C1(C(=O)OCCCC)CC1,1.6%
13,N#CCc1ccc(-c2ccccc2)cc1,-31.9%
14,CC(C)NCc1ccccc1Sc1ccccc1CNC(C)C,12.8%
15,C/C(=N/NC(N)=O)C1CCC(C)CC1 (stereo not given),12.3%
16,C=CCCCCCCCCC(=O)NCC1CC1,-44.8%
17,Nc1ncnc2c1ncn2C1C=CC(COS(N)(=O)=O)C1 (stereo not given),10.8%
18,CCCCCCCCCCCCCCCCS(=O)(=O)N/N=C(/C)N(C)c1ccc(OC)cc1,-10.4%
19,Cc1onc(-c2c(F)cccc2Cl)c1C(=O)OCc1c(F)cccc1Cl,11.5%
20,CC(C)CC(CC(C)C)=NNC(N)=O,18.9%
